The record followed here is PubChem BioAssay AID1626 (SRMLSC, 2009).

The inhibition is the drop in the measured response relative to a control, in per cent.

Among all 220,000 compounds or so, about 2,000 (0.91%) were called active. Inconclusive results (about 2%) are left out. Cut-off read from the data, not from the text of the source: inconclusive = inhibition above about 80% without an active follow-up result; inactive = below that; test concentration not stated here. Not all results are given here. Entries with a potency or affinity are not part of this list.

The nature of the experiment: M. tuberculosis H37Rv growth inhibitors, H37Rv strain (AID 1626).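 Note: bacteria incubated seven days before Alamar blue readout; 0% = bacteria only wells and 100% = bacteria with antibiotic wells.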 As to conditions: active compounds read high, concentration not given here.
With `CCCNC(=O)c1ccc2c(=O)c(O)c(-c3ccc(OC)cc3)[nH]c2c1`, the inhibition is -8.43% (inactive).
The result for `CCO[C@@H]1OC(C(=O)O)=C[C@H](C2CCCCC2)[C@H]1CCCO` reads 6.74% (inactive); that for `CCCCOC(=O)Nc1ccc(C(N)=O)cc1`, -2.7% (inactive); that for `CCN(CC)c1ccc(NC(=O)c2ccc(Br)o2)cc1`, -1.94% (inactive).
The result for `COc1ccc(NC(=O)c2ccc(Br)o2)cc1` reads -11.7% (inactive); that for `CCOC(=O)c1ccc(NC(=O)c2cc(OC)c(OC)c(OC)c2Br)cc1`, 30.9% (inactive); that for `CCCCOC(=O)Nc1cccc(C(=O)OCC)c1`, 4% (inactive).
On to `CCCOC(=O)c1ccc(NC(=O)c2cc(OC)c(OC)c(OC)c2Br)cc1`, for which the inhibition is -1.63% (inactive).
Take `CCOC(=O)NCCOC(=O)Nc1ccc(Cl)cc1`: the inhibition was 2.79% (inactive).
The same measure for `CCCCOC(=O)Nc1ccc(C(=O)OC)cc1`: -7.29% (inactive).
In the case of `O=C1CCC2c3ccc4ccccc4c3CCN12` (stereo not drawn), the inhibition is -9.72% (inactive).
The same measure for `O=C(O)c1ccccc1C(=O)NCc1cccnc1`: -5.59% (inactive).
On to `COc1ccc(-n2c(NN)nc3sc4c(c3c2=O)CCCC4)cc1`, for which the inhibition is 9.05% (inactive).
The same measure for `COc1ccc(-n2c(C)nc3sc4c(c3c2=O)CCC4)cc1`: -4.02% (inactive); for `CNC(C)C#Cc1ccc2c(=O)c3cc(C)c(C)cc3oc2c1` (stereo not drawn): -0.56% (inactive).
The result for `Cn1nc(C(=O)OCC(=O)Nc2ccc(S(N)(=O)=O)cc2)c2ccccc2c1=O` reads 4.62% (inactive).
The same measure for `COc1ccc(CCNC(=O)CSCc2ccc(F)cc2)cc1OC`: -4.44% (inactive); for `Cc1ccccc1OC(=O)CCC(=O)OCCCC(F)(F)C(F)(F)F`: -4.35% (inactive).
Take `COCCCN1CCN(C2Cc3ccccc3Sc3ccc(Cl)cc32)CC1` (stereo not drawn): the inhibition is 54.7% (inactive).
Consider `c1ccc2c(c1)CC(N1CCCCC1)c1ccccc1N2` (stereo not drawn), for which the inhibition is -6.95% (inactive).
Regarding `CCc1nnc(NC(=O)CSc2nc3cc4c(cc3cc2CC)OCCO4)s1`, the inhibition is 7.01% (inactive).
On to `Cn1c(CN2CCOCC2)nnc1SCC(N)=O`, for which the inhibition was 7.64% (inactive).
The result for `O=C(NCCSCc1c(F)cccc1Cl)c1ccc(CN2CCOCC2)cc1` reads 0.75% (inactive).
In the case of `CC1CCN(S(=O)(=O)N2CCC(C(=O)O)CC2)CC1`, the inhibition was -4.2% (inactive).
The result for `C=CCNC(=O)NC(=O)CSc1nnc(C(F)(F)F)n1C` reads -4.51% (inactive); that for `CCCc1cc(=O)oc2cc(OCC(=O)OC)cc(OCC(=O)OC)c12`, 6.75% (inactive); that for `CCCCCCc1ccc(OCC(=O)O)cc1OCC(=O)O`, -14.7% (inactive).
The same measure for `Cn1c2ccc(F)cc2c2ncn(CC3CCCO3)c(=O)c21` (stereo not drawn): -14% (inactive); for `CCCn1c(=O)c(C(=O)NCc2cccnc2)c(O)c2ccccc21`: -5.34% (inactive); for `CCCCCn1c(=O)c(C(=O)NCc2ccncc2)c(O)c2ccccc21`: 41.4% (inactive).
The result for `CC(C)Cn1c(=O)c(C(=O)Nc2cnccn2)c(O)c2ccccc21` reads -13.3% (inactive).
Take `CCCCn1c(=O)c(C(=O)NCc2ccncc2)c(O)c2ccccc21`: the inhibition is -0.26% (inactive).
The same measure for `O=C(/C=C/c1ccco1)NC(=S)Nc1ccccn1`: 2.96% (inactive); for `COc1ccc(S(=O)(=O)N(C)C2CCN(C)CC2)cc1`: -0.56% (inactive); for `CC(=O)c1ccc(C(=O)N2CCC(CO)(Cc3cccc(C(F)(F)F)c3)CC2)cc1`: -0.21% (inactive).
The result for `CC1=C(C(=O)NC2CCC(C)CC2)C2(CCC(C)CC2)OC1=O` (stereo not drawn) reads 3.77% (inactive); that for `COC(=O)C1C(=O)C(C(=O)/C=C/c2ccccc2)C(=O)CC1(C)C` (stereo not drawn), -2.58% (inactive); that for `CCc1ccc(/C=C/C(=O)c2ccc(S(=O)(=O)N(C)C)cc2)cc1`, 6.7% (inactive).
The same measure for `O=C(c1ccccc1)C1C(=O)c2ccccc2C1=O`: -2.43% (inactive); for `Cc1ccc(C(=O)C2C(=O)c3ccccc3C2=O)cc1`: 39.5% (inactive).
As for `Cc1ccc(/C=C/C(=O)c2ccccc2O)cc1`, the inhibition was 11.9% (inactive).
`CCc1ccc(/C=C/C(=O)c2c(C)cc(C)[nH]c2=O)cc1`: the inhibition is 8.7% (inactive).
The result for `CNc1nc(-c2ccc3c(c2)CCN3C(=O)c2ccccc2F)cs1` reads 0.06% (inactive); that for `CC(C)(C)NC(=O)CN(C(=O)CSc1nnc(COc2ccccc2)o1)c1cccc(F)c1`, 4.71% (inactive); that for `CC(C)OP(=O)(OC(C)C)C(NCc1ccccc1)c1ccccc1` (stereo not drawn), 4.8% (inactive).
The result for `COC(=O)c1c(-c2ccccc2)noc1C` reads -2.56% (inactive).
As for `COc1ccc(/C=N/NC(=O)Nc2nonc2N)cc1`, the inhibition is -4.3% (inactive).
The same measure for `OCCCNCc1cccc2ccccc12`: 3.9% (inactive).
Regarding `O=C(Nc1ccccc1Cl)c1csc(-c2cccnc2)n1`, the inhibition was 2.6% (inactive).
As for `Cc1[nH]c(C)c2c(=O)n(-c3ccccc3)ncc12`, the inhibition was 3.67% (inactive).
Take `CCCSc1cc(N2CCCC2)nc(-c2ccccc2)n1`: the inhibition is 6.61% (inactive).
The result for `CCSc1cc(N2CCCC2)nc(-c2ccc(C)cc2)n1` reads 3.04% (inactive); that for `CC(C)(CC(=O)O)CC(=O)NNc1ncccc1C#N`, 9.47% (inactive).
For the compound `CCOc1ccc(/C=N/N(C)c2ccccc2)cc1OC`, the inhibition was 33.5% (inactive).
The result for `Cc1ccc(NC(=O)C2CCCCC2C(=O)O)cc1C` (stereo not drawn) reads 1.55% (inactive).
The result for `O=C(O)C1CCCCC1C(=O)Nc1ccc(F)c(F)c1` (stereo not drawn) reads 0.5% (inactive).
In the case of `COc1cc(/C=N/NC(N)=O)ccc1OCC(=O)N1C(C)CCCC1C` (stereo not drawn), the inhibition was -1.38% (inactive).
The same measure for `Cc1sc(N)c(C(=O)c2ccccc2)c1C`: -10.3% (inactive); for `CN(C)/C=N/c1ncc(C(=O)c2ccccc2)s1`: -11.7% (inactive); for `O=C(c1ccccc1)c1cc2ccccc2o1`: 1.99% (inactive).
The result for `Nc1nc(Nc2ccccc2)sc1C(=O)c1ccccc1` reads 36.1% (inactive); that for `COC(=O)CCCC1=CC2=C(c3ccccc3)C(=O)C(C)(OC(=O)C3CCCC3)C(=O)C2=CN1CCc1c[nH]c2ccccc12` (stereo not drawn), 0.18% (inactive).
The same measure for `COc1ccc(-n2c(C)cc(C(=O)Cn3nnc4ccccc4c3=O)c2C)cc1`: -8.34% (inactive).
Regarding `Cc1ccc(CN(c2ccc(C(=O)N3CCc4ccccc4C3)cc2)S(C)(=O)=O)cc1`, the inhibition was 6.8% (inactive).
Take `N#Cc1ccccc1Cn1cc(C(=O)c2cccs2)c2ccccc21`: the inhibition is 7.78% (inactive).
For `Nc1nc(Nc2cccc(F)c2)nc(NCCO)c1[N+](=O)[O-]`, the inhibition was 7.19% (inactive).
The result for `CC1CCC(C(C)C)C(OC(=O)Cn2nnc3c(cnn3-c3ccccc3)c2=O)C1` (stereo not drawn) reads 1.77% (inactive); that for `CC1CCC(C(C)C)C(OC(=O)COC(=O)c2ccccc2N)C1` (stereo not drawn), 6.07% (inactive).
The result for `CC1CCC(C(C)C)C(OC(=O)COC(=O)c2ccc(N)cc2)C1` (stereo not drawn) reads 68.7% (inactive); that for `CC1CCC(C(C)C)C(OC(=O)COC(=O)c2cccn2C)C1` (stereo not drawn), -6.06% (inactive); that for `CC1CCC(C(C)C)C(OC(=O)CSc2nccc(=O)[nH]2)C1` (stereo not drawn), -8.76% (inactive).
The same measure for `CC1CCC(C(C)C)C(OC(=O)COC(=O)c2ccc(=O)[nH]c2)C1` (stereo not drawn): -0.66% (inactive); for `CCOc1ccc(CCNC(=O)Cn2cccc2C(=O)c2ccccc2C)cc1OCC`: 4.18% (inactive).
In the case of `Cc1c(-c2n[nH]c(=S)n2-c2ccc(Br)cc2)nnn1-c1ccc(Cl)cc1`, the inhibition is 4.27% (inactive).
The same measure for `CCOC(CNc1c([N+](=O)[O-])c(=O)n(C)c(=O)n1C)OCC`: 3.27% (inactive).
The same measure for `Cc1ccccc1NC(=O)OCc1cccnc1Sc1ccc(Cl)cc1`: 0.86% (inactive).
The result for `Cn1c(SCC(=O)O)nc2ccccc2c1=O` reads 3.07% (inactive); that for `Cc1ccc(Sc2ccc(/C=C3/C(=O)NN(c4ccccc4)C3=O)o2)cc1`, 75.7% (inactive).
Regarding `CN1C(=O)C(=Cc2ccc(Sc3ccccc3)o2)C(=O)N(C)C1=O`, the inhibition is 41% (inactive).
The result for `CCCCc1nnc(NC(=O)CN2C(=O)c3ccccc3C2=O)s1` reads 0.96% (inactive); that for `CCOC(=O)COc1ccc(S(=O)(=O)N2CCN(c3ccc(F)cc3)CC2)cc1`, 8.22% (inactive); that for `CN1CCN(C(=O)/C(=C\c2cccc([N+](=O)[O-])c2)NC(=O)c2cccs2)CC1`, -3.33% (inactive).
The result for `O=C(NC1CCCCC1)C(c1ccc2ncccc2c1)N(Cc1ccco1)C(=O)c1ccc2c(c1)OCCO2` (stereo not drawn) reads 13.5% (inactive).
Regarding `O=C(NC1CCCCC1)C(c1ccc2ncccc2c1)N(Cc1ccc2c(c1)OCO2)C(=O)c1cccs1` (stereo not drawn), the inhibition was 8.94% (inactive).
The same measure for `COc1ccc(CN(C(=O)c2ccc3c(c2)OCCO3)C(C(=O)NC2CCCCC2)c2ccc3ncccc3c2)cc1` (stereo not drawn): 67.9% (inactive).
The same measure for `O=C(NC1CCCCC1)C(c1ccc2ncccc2c1)N(Cc1ccccc1)C(=O)c1cccs1` (stereo not drawn): 40.5% (inactive); for `Cn1c(SCC(=O)N/N=C/c2cccnc2)nnc1-c1ccccc1`: -5.36% (inactive); for `Cc1ccc(C(=O)OCC(=O)NC(C)C)cc1S(=O)(=O)N1CCOCC1`: -1.79% (inactive).
Regarding `CN(Cc1ccccc1)S(=O)(=O)c1ccc(NC(=S)NC(=O)C(C)(C)C)cc1`, the inhibition was 9.18% (inactive).
The same measure for `COc1cc(CN2CCCC(C(=O)c3ccc4c5c(cccc35)CC4)C2)cc(OC)c1O` (stereo not drawn): -1.67% (inactive); for `CC(C)c1[nH]nc2c1C(c1ccco1)C(C#N)=C(N)O2` (stereo not drawn): -5.64% (inactive).
The result for `O=C1CC(C(=O)O)C2(CCCC2)O1` (stereo not drawn) reads 9.23% (inactive).
The result for `Cc1ccc(N(CC(=O)NC2CCCC2)C(=O)CCCC(=O)Nc2ccccn2)cc1C` reads 10% (inactive).
As to `COc1ccccc1Sc1nc(-c2ccccc2)ncc1OC`, the inhibition is -2.36% (inactive).
The result for `O=C(O)c1cnc(-c2ccccc2)nc1Sc1ccccc1Cl` reads 1.01% (inactive); that for `Clc1ccccc1Sc1ccc(-c2ccccn2)s1`, -5.02% (inactive).
As for `COc1cnc(-c2ccccn2)nc1NC(C)C`, the inhibition is 75.4% (inactive).
For the compound `CC12CN3CC(C)(CN(C1)C3c1cccnc1)C2=O` (stereo not drawn), the inhibition was -0.26% (inactive).
